# Reference: PubChem BioAssay
# System: Fibrinogen (Alexa647-labelled)
# Assay: Alexa647-fibrinogen binding to printed small molecules – biochemical, small-molecule microarray, 635/667 nm fluorescence, artefact control for SMM control-protein annotation, profiling panel (AID 1131);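 further: z-score merges 667 nm fluorescence with per-spot signal-to-noise over triplicate slides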
# Settings: fibrinogen-A647 binding fluorescence, higher = more signal
row,Compound,composite z-score
1,O=C1[C@H]2[C@H]3[C@H](O)[C@H](O)CC(=NO[C@@H]4O[C@H](CO)[C@@H](O)[C@H](O)[C@H]4O)[C@@H]3CC[C@H]2C(=O)N1Cc1ccc2c(c1)OCO2,0.78
2,COC(=O)[C@H](C)NC(=O)[C@@H](C)CO,0.941
3,CC1CC/C=C\[C@H]2OC34C=CCN(Cn5nnc6ccccc65)C(=O)[C@H]3N(CCO)C(=O)[C@@H]4C2C(=O)O1 (stereo partly drawn),-1.14
4,O=C1CCCC2OC12C(O)CCc1ccccc1 (stereo not drawn),0.558
5,CO[C@@H]1COC(=O)[C@H](C)NC(=O)[C@@H](C)COC(=O)CCC[C@H]1C,-0.796
6,CCN1C(=O)[C@H]2[C@H]3[C@H](O)[C@H](O)CC(=NOC[C@@H](C)[C@H](OCc4ccccc4)C(C)C)[C@@H]3CC[C@H]2C1=O,0.58
7,O=C1[C@H]2[C@H]3[C@H](O)[C@H](O)CC(=NOCc4ccccc4)[C@@H]3CC[C@H]2C(=O)N1C1CCCCC1,-0.303

# Target: Follistatin (Homo sapiens) (UniProt P19883)
# Assay: FST protein binding to printed compounds – biochemical, small-molecule microarray, 635/667 nm fluorescence, primary screen (AID 1132)
# Settings: 635 nm fluorescence, higher = more signal
# Sequence of Follistatin (Homo sapiens) (P19883 whole entry, looked up): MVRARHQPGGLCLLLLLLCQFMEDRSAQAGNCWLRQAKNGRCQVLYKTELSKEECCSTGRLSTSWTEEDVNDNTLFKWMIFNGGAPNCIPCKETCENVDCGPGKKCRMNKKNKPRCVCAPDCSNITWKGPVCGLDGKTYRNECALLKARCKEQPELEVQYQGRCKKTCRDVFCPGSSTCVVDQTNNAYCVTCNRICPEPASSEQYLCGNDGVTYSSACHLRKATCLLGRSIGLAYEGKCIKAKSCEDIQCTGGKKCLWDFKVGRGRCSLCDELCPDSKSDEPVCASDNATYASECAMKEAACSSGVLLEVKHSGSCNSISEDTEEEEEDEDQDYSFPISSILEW
row,Compound,composite z-score
1,CCOC(=O)CCN1C(=O)[C@H]2[C@H]3[C@H](O)[C@H](O)CC(=NOC[C@@H](O)COCc4ccco4)[C@@H]3CC[C@H]2C1=O,-0.977
2,COc1ccc([Si](C)(C)[C@H]2[C@H](CC(=O)N3CCC[C@H]3CO)O[C@@]3(C(=O)N(Cc4cccc(N5C(=O)COc6ccccc65)c4)c4ccccc43)[C@@H]2C)cc1,0.727
3,CC(=O)OC[C@H]1O[C@H](CCON=C(C)CCC(=O)OC[C@H]2O[C@H](C#Cc3ccccc3)C=C[C@@H]2Oc2ccc(C)cc2)C=C[C@@H]1OC(C)=O,0.496
4,CCOC(=O)[C@H](CC(C)C)NC(=O)CCC1CC(OC(=O)NCc2cccc3ccccc23)CC2(CCCC(COC(=O)NCCN3CCOCC3)O2)O1 (stereo partly drawn),0.68
5,CN1C(=O)C2C=CC(C(O)C(c3ccccc3)c3ccccc3)N(NC(=O)OC(C)(C)C)C2C1=O (stereo not drawn),1.03
6,Cc1cc2c(c(=O)o1)[C@H](O)[C@H]1O[C@H]1C2=O,0.429
7,O=C(NN=C1C[C@@H](O)[C@@H](O)[C@@H]2[C@@H]3C(=O)N(c4cccc(Oc5ccccc5)c4)C(=O)[C@@H]3CC[C@@H]12)OCc1ccccc1,-0.0636
8,COC(=O)C1=CCC(c2cccc(Cl)c2)O1 (stereo not drawn),-0.399
9,NC(=O)NCC#Cc1ccc2c(c1)[C@]1(C(=O)N2)[C@H](c2ccc(O)cc2)N2[C@H](c3ccccc3)[C@H](c3ccccc3)OC(=O)[C@H]2[C@@H]1C(=O)N1CCCCCCC1,1.34
10,CC(C)[C@@H](OCc1ccccc1)[C@H](C)C=NOC[C@@H](C)[C@H](OCc1ccccc1)C(C)C,0.426
11,COc1ccc(O[C@H]2C=C[C@@H](c3ccccc3)O[C@@H]2COC(=O)N2CCCCC2)cc1,0.12
12,CO[C@@H]1COC(=O)CC=C[C@@H](C)[C@H](OC)COC(=O)[C@H](COCc2ccccc2)NC(=O)CC=C[C@H]1C,1.43
13,CO[C@@H]1COC(=O)[C@@H]2CCCN2C(=O)[C@@H](C)COC(=O)[C@H](COCc2ccccc2)NC(=O)CC=C[C@H]1C,0.421
14,CC(=O)OC[C@H]1O[C@H](CCON=C(C)CCN2CCc3nc(-c4ccccc4)c(-c4ccccc4)cc3C2)C=C[C@@H]1OC(C)=O,0.129
15,CCCC[C@@H](O)C1=C(C)C[C@H]2C(=O)N(Cc3ccccc3)C(=O)[C@H]2[C@H]1CO,0.438
16,O=C1[C@H]2[C@H]3[C@H](O)[C@H](O)CC(=NO[C@@H]4O[C@H](CO)[C@@H](O)[C@H](O)[C@H]4O)[C@H]3CC[C@H]2C(=O)N1C1CCCCC1,-0.384
17,COC(=O)C1=C(C)[C@@H](O)[C@@H](C)[C@H](c2c(OC)c(OC)c(C)c(OC)c2OC)O1,0.194
18,COc1ccc(-c2ccc3c(n2)CCCN3CC(O)CN2CCCc3nc(C)c(C)cc32)cc1 (stereo not drawn),1

row,Compound,composite z-score
1,CC(C)(C)OC(=O)CC[C@]1(C(=O)NCc2ccccc2)N=C(c2ccc(OCCCO)cc2)O[C@H]1c1ccccc1,0.362
2,CC(=O)OC[C@H]1O[C@H](C#CCCCc2ccccc2)C=C[C@@H]1OC(C)=O,0.47
3,CS(=O)(=O)CCOC(=O)C1=CC(CCCO)=CC(c2cccs2)N(Cc2cccc(OC(F)(F)F)c2)C=C1C(=O)OCCS(C)(=O)=O (stereo not drawn),0.243
4,NCCCCCNC(=O)[C@@H]1C[C@@H]2C(=O)N3CCC[C@H]3C(=O)N2[C@@H]1c1cccc(OCCO)c1,1.34
5,CC(C)=C1C(=O)C(c2ccccc2)=C2CN3C(=O)N(CCc4ccccc4)C(=O)[C@]3(Cc3ccc(F)cc3)[C@H]21,-0.968
6,COc1ccc(COC(=O)NN=C2C[C@@H](O)[C@@H](O)[C@@H]3[C@@H]4C(=O)N(Cc5ccc6c(c5)OCO6)C(=O)[C@@H]4CC[C@@H]23)cc1,-0.989
7,CCOC(=O)C[C@H]1[C@H](OC(=O)c2ccc(C(=O)c3ccccc3)cc2)[C@@H](NC(=O)c2ccc(-c3ccccc3)cc2)c2cc(OCCCO)ccc2N1C(=O)c1ccc2ccccc2n1,0.864
8,C[C@@H]1CC[C@H]2C(=O)O[C@H](COc3ccc(C(C)(C)C)cc3)CN2[C@H]1c1ccc(Br)cc1,-0.123
9,CC(C)CON=C1C[C@@H](O)[C@@H](O)[C@@H]2[C@@H]3C(=O)N([C@@H](C)c4ccccc4)C(=O)[C@@H]3CC[C@H]12,0.755
10,O=C1CCCC=C1C(O)CCOCc1ccccc1 (stereo not drawn),0.112
11,CCc1cccc(NC(=O)O[C@H]2[C@H](OC(=O)Nc3ccc4c(c3)OCO4)[C@@H](OC(=O)Nc3ccc4c(c3)OCO4)[C@@H](OC)O[C@@H]2CO)c1,1.03
12,O=C1[C@H]2[C@H]3[C@H](O)[C@H](O)CC(=NO[C@@H]4O[C@H](CO)[C@@H](O)[C@H](O)[C@H]4O)[C@@H]3CC[C@H]2C(=O)N1Cc1ccc2c(c1)OCO2,0.449
13,COC(=O)[C@H](C)NC(=O)[C@@H](C)CO,0.252
14,CC1CC/C=C\[C@H]2OC34C=CCN(Cn5nnc6ccccc65)C(=O)[C@H]3N(CCO)C(=O)[C@@H]4C2C(=O)O1 (stereo partly drawn),-0.312
15,O=C1CCCC2OC12C(O)CCc1ccccc1 (stereo not drawn),0.321
16,CO[C@@H]1COC(=O)[C@H](C)NC(=O)[C@@H](C)COC(=O)CCC[C@H]1C,0.775
17,CCN1C(=O)[C@H]2[C@H]3[C@H](O)[C@H](O)CC(=NOC[C@@H](C)[C@H](OCc4ccccc4)C(C)C)[C@@H]3CC[C@H]2C1=O,-0.0316
18,O=C1[C@H]2[C@H]3[C@H](O)[C@H](O)CC(=NOCc4ccccc4)[C@@H]3CC[C@H]2C(=O)N1C1CCCCC1,0.207
